Measured values from PubChem BioAssay AID927 (National Center for Advancing Translational Sciences (NCATS), 2007).
The whole screen tested about 60,000 compounds, of which about 65 (0.1%) were called active. The call rests on the fitted dose curve; in most records, active means well fitted inhibition curve with a large enough effect; inconclusive means small, poorly fitted or top-dose-only effect; inactive means no such curve, though single readings can be large or run the other way. Shown is part of a subset that was picked to be rich in actives. A call without a number means that no potency is given here.

target: Ubiquitin carboxyl-terminal hydrolase 2 (Homo sapiens) (UniProt O75604); experiment: qHTS Assay for Inhibitors of Ubiquitin-specific Protease USP2a; details: USP2a enzymatic assay; Potency: qHTS inhibition; series mostly up to 38.3 µM; further: nearly all actives have a fitted effect of over 60% in size
Source text: NIH Molecular Libraries Screening Centers Network [MLSCN]
NIH Chemical Genomics Center [NCGC]
PI Name: Nicholson, Ben. Progenra Inc, Malvern, PA
Homeostasis of cellular proteins is maintained through a combination of synthesis and degradation. The pathway that accounts for the majority of protein degradation is the ubiquitin-proteasomal pathway. Ubiquitin (Ub) is highly conserved in all cells and the generation of a multi-Ub chain typically targets proteins for degradation by the proteasome. However, ubiquitination is highly reversible and dynamic. Deubiquitination, the reverse process, is catalyzed through the action of enzymes referred to as isopeptidases or deubiquitinating enzymes (DUBs). This group of enzymes is collectively responsible for maintaining adequate pools of free ubiquitin and regulating the ubiquitination status of cellular proteins. The class of DUBs referred to as the ubiquitin-specific proteases (USP) family functions endoproteolytically to cleave Ub chains from a wide range of protein substrates. USP2a deubiquitinates fatty acid synthase (FASN) which has recently been identified as an emerging oncology target. To identify inhibitors of USP2a a cell-free assay was employed.
The reporter enzyme chosen is phospholipase A2 (PLA2), which has an absolute requirement for a free amino terminus. Thus, fusion of a UBL to the N-terminus of PLA2 inactivates PLA2. When the UBL-PLA2 reporter enzyme is cleaved by USP2, the activated reporter can subsequently act on its substrate, which is the commercially available NBD C6-HPC (Invitrogen). Thus, this coupled assay gives a fluorescent read-out, which is generated through the cleavage of the PLA2 reporter enzyme. The assay, developed by Progenra, Inc. uses Ub-PLA2 and USP2a at near equal and low (nM) amounts and has been licensed for sale by LifeSensors, Inc. as the Ub-IsoPro1 kit.
NCGC Assay Protocol Summary:
The assay buffer, prepared fresh at the day of the assay, contains 20mM Tris-HCl pH 8.0, 2mM CaCl2, 2mM beta-Mercaptoethanol, 0.1% DMSO. 3ul of 40nM (20nM final) USP2 core, which is stored on ice, is dispensed into a medium-binding black solid Kalypsys 1,536 well plate using the Kalypsys dispenser. The assay plate is then pinned with 23nL compound with the Kalypsys pintool in columns 5-48. The controls are pinned as follows: column 1&2 two-fold dilutions of 2M NEM in duplicate; column 3 DMSO; column 4 2M NEM (final concentration 38.2mM). The assay plate is incubated at RT for 30min. Subsequently, 3uL of 40nM (20nM final) Ub-PLA2 and 40uM (20uM final) NBD C6-HPC (stored on ice and protected from light) were dispensed into the plate using the Kalypsys dispenser. Plates were read immediately (0 Hour) on an Envision (Perkin Elmer) plate reader using the following wavelengths Ex 460nm /Em 535nm. Then, the assay plates were incubated for 2.5 hours and read again on the Envision using the same settings
Data were normalized to the to AC100 inhibition (NEM). Concentration-response curves were fitted to the normalized data and the concentration-response curves were then classified based on curve quality (r2), response magnitude and degree of measured activity. The time zero reading was used to flag fluorescence artifacts.
Keywords: ubiquitination, deubiquitination, proteases, profluorescent, MLSMR, MLSCN, NIH Roadmap, qHTS, NCGC
Potency means the concentration at half of the fitted maximal effect.

Sequence of Ubiquitin carboxyl-terminal hydrolase 2 (Homo sapiens) (O75604 whole entry, looked up): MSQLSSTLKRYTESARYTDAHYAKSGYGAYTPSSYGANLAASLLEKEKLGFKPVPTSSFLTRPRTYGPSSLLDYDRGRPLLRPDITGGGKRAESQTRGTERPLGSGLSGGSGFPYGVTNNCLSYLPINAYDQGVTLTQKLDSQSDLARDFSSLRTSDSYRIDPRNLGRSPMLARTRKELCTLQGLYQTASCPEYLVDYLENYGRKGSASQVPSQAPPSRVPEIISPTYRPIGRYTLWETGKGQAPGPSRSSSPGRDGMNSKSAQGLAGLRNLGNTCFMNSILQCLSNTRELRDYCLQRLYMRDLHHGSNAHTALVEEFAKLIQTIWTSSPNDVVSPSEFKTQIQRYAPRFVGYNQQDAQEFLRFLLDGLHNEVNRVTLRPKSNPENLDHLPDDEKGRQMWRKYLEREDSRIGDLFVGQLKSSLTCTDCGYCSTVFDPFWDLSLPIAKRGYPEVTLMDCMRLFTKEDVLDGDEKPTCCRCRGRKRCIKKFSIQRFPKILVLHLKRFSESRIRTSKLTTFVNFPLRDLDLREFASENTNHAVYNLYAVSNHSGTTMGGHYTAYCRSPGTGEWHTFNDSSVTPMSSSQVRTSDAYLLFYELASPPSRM

Row | SMILES | Potency
1 | COC1CC(OC2CC[C@@]3(C=O)C4CC[C@]5(C)C(C6=CC(=O)OC6)CC[C@@]5(O)C4CC[C@]3(O)C2)OC(C)C1O (stereo not given in full) | inactive
2 | Clc1ccc(C(c2ccc(Cl)cc2)n2cc[n+](C[C@@H](OCc3ccc(Cl)cc3Cl)c3ccc(Cl)cc3Cl)c2)cc1 | 25.1 µM (active)
3 | COc1ccc(C2Oc3c(I)c(OC)cc(OC)c3CC2O)cc1OC (stereo not given) | inactive
4 | C=CCSSCC=C | inactive
5 | COc1cc2c(cc1OC)[C@@H]1C(=O)c3ccc(O)c(CC=C(C)C)c3OC1CO2 (stereo not given in full) | inactive
